High-throughput results as filed in PubChem.
Compounds with a hit are over-represented: about 4% of the library has one in this group of screens.
RecA intein inh = Mtb RecA intein splicing inhibition; P9WHJ3; cell-free RecA intein splicing, fluorescence; inhibition, % (test concentration not listed); hit rate 0.75% among 290,000; AID 2221; in the data active means inhibition above about 30%
Rv3671c inh = Rv3671c (M. tuberculosis) protease inhibition; P9WHR9; inhibition, % at 5.96 µM; hit rate 0.048% among 320,000; AID 2606; in the data active means inhibition above about 38%;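 further: extracellular domain of Rv3671c used as enzyme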
Target sequence (P9WHR9 whole entry, looked up, the tested form may be a part): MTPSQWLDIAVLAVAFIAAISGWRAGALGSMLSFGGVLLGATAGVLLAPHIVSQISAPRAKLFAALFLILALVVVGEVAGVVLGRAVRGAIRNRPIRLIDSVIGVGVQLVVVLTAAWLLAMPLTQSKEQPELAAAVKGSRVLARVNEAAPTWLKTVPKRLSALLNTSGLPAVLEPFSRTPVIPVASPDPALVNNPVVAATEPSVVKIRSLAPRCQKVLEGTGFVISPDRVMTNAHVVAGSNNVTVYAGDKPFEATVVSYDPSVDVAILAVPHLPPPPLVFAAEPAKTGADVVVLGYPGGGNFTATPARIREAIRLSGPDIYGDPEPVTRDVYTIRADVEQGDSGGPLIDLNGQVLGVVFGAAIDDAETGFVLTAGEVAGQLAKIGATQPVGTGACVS
FBA Mtb inh = inhibits M. tuberculosis FBA enzyme; purified M. tuberculosis FBA, fluorescence read-out; P9WQA3; hit rate 2.3% among 360,000; inhibition, % at 1 µM
GDH-TPI counter-1 = GDH-TPI coupled enzyme inhibition counter-screen. hit rate 1.2% among 360,000. inhibition, % at 4.8 µM. GDH-TPI coupled enzyme counterscreen, NADH absorbance; in the data active means inhibition above about 30%
UGM FP inh = inhibitors of M. tuberculosis UDP-galactopyranose mutase | P9WIQ1 | inhibition, % at 10 µM | hit rate 0.06% among 320,000 | purified UGM, fluorescence polarization probe displacement; in the data active means inhibition above about 10%, passing the limit was not always enough
Mtb bLac sens = beta-lactam sensitization of Mtb H37Rv | inhibition, % at 25 µM | M. tuberculosis H37Rv growth with meropenem, percent inhibition | hit rate 0.27% among 330,000 | AID 434955; call rule not given here;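 further: growth measured after seven days incubation then overnight dye step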
Mtb FBA inh conf = confirmation of M. tuberculosis fructose-bisphosphate aldolase inhibitors. shares compounds with FBA Mtb inh. purified M. tuberculosis FBA, fluorescence read-out. inhibition, % at 1 µM. hit rate 78% among 5,600. AID 651616
GDH-TPI counter-2 = GDH-TPI inhibition counter-screen for FBA inhibitors | GDH-TPI coupled enzyme counterscreen, fluorescence | shares compounds with FBA Mtb inh | hit rate 81% among 5,600 | inhibition, % at 1 µM; in the data active means inhibition above about 10%
A number is an active result; - = inactive; ? = inconclusive; . = no result shown; + = active, no number. Unless noted, no stated cut-off is given here; in the data, active means inhibition above about 27%; inactive means the rest.

SMILES	RecA intein inh	Rv3671c inh	FBA Mtb inh	GDH-TPI counter-1	UGM FP inh	Mtb bLac sens	Mtb FBA inh conf	GDH-TPI counter-2
CCOc1ccc(CN2CCNC(=O)C2CC(=O)NCCc2nc(C)c3c(n2)CCC3)cc1 (configuration not stated)	-	.	27.7	-	.	.	+	154.0
CCOc1ccc2[nH]c(=O)c(CN(Cc3ccco3)Cc3nnnn3Cc3ccccc3)cc2c1	-	-	-	-	-	-	.	.
COc1cc(C)c(C2NC(=O)c3ccccc3N2)cc1C (configuration not stated)	.	.	-	-	.	.	.	.
COC(=O)C1CCN(C(=O)COC(=O)c2oc3ccc(OC)cc3c2C)CC1	-	-	51	-	-	?	108	103
CC1(C(=O)NCc2ccccc2)Cc2c(-c3ccc4c(c3)OCO4)ccnc2O1 (configuration not stated)	.	.	68.6	-	.	.	109.1	104.7
Cc1ccc2nc(-c3ccc(NC(=O)COC(=O)c4cncc(Br)c4)cc3)sc2c1	-	.	40.4	-	.	.	33.0	26.0
Cc1nc2scc(C)n2c(=O)c1S(=O)(=O)NC(C)c1ccccc1 (configuration not stated)	-	-	37.4	-	-	-	40.2	36.7
C=C1CCC(OC(C)=O)C2(C)CCC3C(C)C(=O)OC3C12O (configuration not stated)	-	-	-	-	-	-	.	.
CCCN(CC(=O)Nc1cc(Cl)ccc1Cl)C(=O)/C=C/c1cc(OC)ccc1OC	.	-	39	-	-	-	+	+
COC(=O)/C(C#N)=C/c1c(N2CCN(c3ccccc3)CC2)nc2c(C)cccn2c1=O	-	.	-	-	.	.	.	.
Cc1ccc(C)c(OCCC(=O)OCC(=O)NC(=O)NC2CCCC2)c1	-	-	-	-	-	-	.	.
CN(Cc1cn(-c2ccccc2)nc1-c1cc2ccccc2o1)C(=O)CCC(=O)O	-	-	45	-	-	-	-	-
CCn1c(SCC(=O)NC2CC2)nnc1-c1ccc(OC)cc1	-	-	-	-	-	-	.	.
CCC(CO)Nc1ncnc2c1cnn2-c1ccc(OC)cc1 (configuration not stated)	-	-	30	-	-	-	63	52
CCOc1ccc(C2SCC(=O)N2c2c(C)n(C)n(-c3ccccc3)c2=O)cc1 (configuration not stated)	-	-	96	-	-	-	-	-
CCOc1ccc(-n2cnc3scc(-c4ccc(OC)c(OC)c4)c3c2=O)cc1	-	-	27.7	-	-	-	29.8	20.7
Cc1ccc2c(c1)nc(NCCCO)n2C	-	-	-	-	-	-	.	.
COc1cc(/C=N/NC(=S)NCc2ccccc2)ccc1OCC#N	-	-	-	-	-	-	.	.
COc1cc2[nH]c3c(=O)n(N)c(=O)[nH]c3c2cc1OC	-	-	34	-	-	-	-	-
N#Cc1ccc(-c2cccs2)nc1SCc1cccnc1	-	-	34	-	-	-	-	-
CCc1cc(=O)oc2cc(C)cc(OCC(=O)N3CCC(C(=O)O)(c4ccccc4)CC3)c12	.	-	88	-	-	-	-	-
CCCCC(SCC(=O)Nc1ccccc1)C(=O)O (configuration not stated)	-	-	67	-	-	-	186	160
O=C1CCCC/C=C\C[C@H](CC(=O)N(CCO)Cc2ccccc2)C(=O)N2CCC[C@@H]2CO1	.	-	-	-	-	-	.	.
Cc1ccc2[nH]c3c(c2c1)CCNC3=O	-	-	75	-	-	-	113	93
Cc1ccc(C(O)c2ncc(-c3ccc4ccccc4c3)[nH]2)cc1F (configuration not stated)	.	.	-	-	.	.	.	.
SMILES	RecA intein inh	Rv3671c inh	FBA Mtb inh	GDH-TPI counter-1	UGM FP inh	Mtb bLac sens	Mtb FBA inh conf	GDH-TPI counter-2
c1csc(CNc2nc(Oc3ccncc3)c3sccc3n2)c1	.	.	43	-	.	.	65	51
COC(=O)c1ccncc1N	-	-	47.4	-	-	-	-	-
Cc1ccc2c(c1)C1C=CCC1C(C(=O)O)N2 (configuration not stated)	-	-	.	.	-	-	.	.
CCOc1ccc(C(C(=O)NCC2CCCO2)N(C(=O)c2snc(C(N)=O)c2N)c2ccccc2F)cc1 (configuration not stated)	-	-	52.7	-	-	-	61.7	50.5
CC(C)(C)Sc1ccc2nc3c(n2c1)CCCC3	-	-	29.6	-	-	-	94.5	55.5
c1ccn2cc(-c3ccc4c(c3)OCCO4)nc2c1	-	-	80	-	-	-	91	90
CN(CC(=O)NCc1ccco1)C(=O)C1CC(=O)N(c2ccc3c(c2)OCCO3)C1 (configuration not stated)	.	-	-	-	-	-	.	.
Cc1c(NC(=S)N/N=C/c2ccc(N(C)C)cc2)c(=O)n(-c2ccccc2)n1C	-	-	33.0	33.2	-	-	115.9	87.5
O=C(Nc1ccc(S(=O)(=O)NC2=NCCCCC2)cc1)c1ccccc1Cl	-	-	-	-	-	-	.	.
CC1=NN(c2cc(Cl)c(S(=O)(=O)O)cc2Cl)C(=O)C1	.	.	-	-	.	.	.	.
O=S(=O)(c1ccccc1)N1N=C(c2cccs2)CC1c1ccc(Br)cc1 (configuration not stated)	-	-	-	-	-	-	.	.
CC(=O)c1c[nH]c(C(=O)NCc2ccccc2Cl)c1	-	-	-	-	-	-	.	.
N#Cc1c(N2CCCCC2)nc(N2CCCCC2)c2c1CCN(Cc1ccccc1)C2	-	-	-	-	-	-	.	.
O=C(CCCN1C(=O)S/C(=C\c2ccccc2)C1=O)NNC(=O)c1ccccc1O	-	-	-	-	-	-	.	.
Cn1cnc(S(=O)(=O)Nc2ccccc2C(=O)NCC2CC2)c1	-	-	29.1	-	-	-	82.3	63.6
CCOc1ccccc1N1CCN(C(=O)c2ccccc2OCc2c(C)noc2C)CC1	.	-	-	-	-	-	.	.
Cc1ccc(S(=O)(=O)N2CCCC2CNC(=O)c2ccc(F)c(F)c2)cc1 (configuration not stated)	-	-	-	-	-	-	.	.
Cc1ccc(S(=O)(=O)CCC(=O)Nc2ccccc2Br)cc1	-	-	-	-	-	-	.	.
CN(CCOc1ccccc1)C(=O)c1cc(S(=O)(=O)N2CCOCC2)ccc1Cl	-	-	31	-	-	-	146	116
Cc1ccc(S(=O)(=O)N(C)C)cc1NC(=O)C(C)OC(=O)C1CCCCC1 (configuration not stated)	.	-	-	-	-	-	.	.
COc1ccccc1/C=C/C=N/NC(=O)Cc1cccn1C	-	-	78	51	-	-	+	+
CC(=O)Nc1ccc2c(CSc3nnc(N)s3)cc(=O)oc2c1	-	-	27	42	-	-	78	67
CCCc1nc2ccc(C)cn2c1Cc1cccc(F)c1	.	.	28.2	.	.	.	42.9	30.8
Cc1ccc(C(=O)NCCN2CCNC2=O)cc1	-	-	-	-	-	-	.	.
